GPR151 activ – activators of human GPR151, primary screen, cell-based, PathHunter beta-arrestin, luminescence; 650,000 compounds, 1% hits; activation, % at 11.2 µM; AID 1508602, 2020; PathHunter beta-arrestin GPR151 cells; G-protein coupled receptor 151 (Homo sapiens), Q8TDV0; in the data active means activation above about 4.9%
Target sequence (Q8TDV0 whole entry, looked up): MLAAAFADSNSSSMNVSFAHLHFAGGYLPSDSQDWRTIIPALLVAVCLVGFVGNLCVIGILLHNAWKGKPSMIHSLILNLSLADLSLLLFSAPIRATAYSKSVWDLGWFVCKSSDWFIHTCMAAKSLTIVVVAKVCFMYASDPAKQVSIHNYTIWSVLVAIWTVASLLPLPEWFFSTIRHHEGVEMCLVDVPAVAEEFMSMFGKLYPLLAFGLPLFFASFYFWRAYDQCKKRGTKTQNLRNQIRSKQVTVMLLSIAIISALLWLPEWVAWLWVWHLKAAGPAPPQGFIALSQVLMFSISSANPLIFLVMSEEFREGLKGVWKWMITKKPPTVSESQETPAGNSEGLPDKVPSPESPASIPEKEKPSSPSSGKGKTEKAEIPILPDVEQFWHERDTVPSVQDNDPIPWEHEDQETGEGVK
MITF inh – MITF inhibitors, primary screen, biochemical, AlphaScreen, human; inhibition, % at 2.6 µM; Microphthalmia-associated transcription factor (Homo sapiens), O75030; 650,000 compounds, 0.91% hits; AlphaScreen MITF homodimerization, bead proximity signal; AID 1259374, 2018; in the data active means inhibition above about 50%
FBW7 act – FBW7 E3 ligase activators, primary screen, biochemical, AlphaScreen, human; 650,000 compounds, 0.13% hits; normalized activity (activation), % at 26.1 µM; F-box/WD repeat-containing protein 7 (Homo sapiens), Q969H0; AlphaScreen FBW7–phospho-cyclin E peptide binding, activator screen; in the data active means normalized activity above about 1.9%;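 further: purified mutant Fbw7 with reduced substrate affinity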
TEAD-YAP inh – TEAD-YAP interaction inhibition, primary screen, TEAD-YAP interaction inhibitor project, luminescence, HEK-TIYL cells. inhibition, % at 9.12 µM. TEAD-Gal4/YAP UAS-luciferase luminescence. 640,000 compounds, 1.4% hits; in the data active means inhibition above about 32%
GPR151 confirm – GPR151 activators, triplicate retest, confirmation, cell-based, PathHunter beta-arrestin, luminescence; shares compounds with GPR151 activ; GPR151 PathHunter beta-arrestin cells, 90 min; % of EA-reagent control over plate median; activation, % at 11.2 µM; 6,700 tested, under 10 active; AID 1508609, 2020;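 active means mean percent activation across replicates above the confirmation screen cutoff of 4.91%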
GPR119 ag – GPR119 activators in beta-arrestin cells, counter-screen for GPR151 activator project, cell-based, PathHunter beta-arrestin, luminescence, triplicate; shares compounds with GPR151 activ; 90 min; 0 = compound-well median, 100 = enzyme-acceptor control; activation, % at 11.2 µM; 6,700 compounds, 0.3% hits; AID 1508611, 2020;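 active means mean percent activation in the counterscreen above 29.09%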;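 further: counterscreen on off-target GPR119 to flag nonselective hits from the GPR151 activator screen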
Large screens that a line does not name were inactive (follow-up assays come after a bar, where shown); ! = repeats disagree. A selection: hits, their analogues and other compounds. The true share with any hit is near 3.4%.

COC(=O)c1ccccc1NC(=O)CCS(=O)(=O)c1ccc(OC)cc1	none
CCC(=O)Nc1ccc(NC(=O)CSc2nc3c(c(=O)n(C)c(=O)n3C)n2C)cc1	GPR151 activ 15 | GPR151 confirm inactive | GPR119 ag inactive
c1cc(C2CCN(c3nc4nonc4nc3N3CCCC3)CC2)ccn1	none
CCOC(=O)c1c(NC(=O)c2cc(-c3cccs3)on2)sc(C(C)=O)c1C	none
CC(NC(=O)Nc1ccc(F)cc1F)c1ccc2c(c1)OCO2 (centres undefined)	GPR151 activ 7.2 | GPR151 confirm inactive | GPR119 ag inactive
O=C(CNCc1ccccc1)Nc1ccc(N2CCCC2)cc1	none
CS(=O)(=O)N(CC(=O)N1CCCCC1)c1ccc(Br)cc1	none
Cc1ccc(N(CC(=O)Nc2cc(Cl)ccc2C)S(C)(=O)=O)c(C)c1	GPR151 activ 6.9 | GPR151 confirm inactive | GPR119 ag inactive
Cc1[nH]c2ccccc2c1/C=N/NC(=O)c1ccccc1O	none
C=CCc1ccccc1OCCOc1ccc(/C=C2/C(=N)N3C(c4ccccc4)=CSC3=NC2=O)cc1OC	none
COCC(=O)NC1CCN(C(=S)Nc2ccc(Cl)cc2)CC1	GPR151 activ 7.4 | GPR151 confirm inactive | GPR119 ag inactive
COC(=O)[C@@H]1C[C@@H](NC(=O)c2[nH]c3ccc(Cl)cc3c2C)CN1C(C)C	none
COc1cccc(N2CCN(C(=O)C3=C(C)C(=O)OC34CCCCC4)CC2)c1	GPR151 activ 5.6 | GPR151 confirm inactive | GPR119 ag inactive
CCn1c(N)c(C(=O)NCC2CCCO2)sc1=S (centres undefined)	GPR151 activ 5.6 | GPR151 confirm inactive | GPR119 ag inactive
CCN(Cc1ccccc1)C(=O)C1CCN(Cc2ccc(F)cc2)CC1	none
CC(C)(C)c1ccc(C(=O)N2CCN(c3ccc([N+](=O)[O-])c(NC4CC4)c3)CC2)cc1	none
Cc1ccccc1-c1nc(-c2ccc(Cl)cc2)no1	GPR151 activ 5.1 | GPR151 confirm inactive | GPR119 ag inactive
O=C(COc1ccc(Br)cc1)Nc1ccc(Cl)cn1	GPR151 activ 10.6 | GPR151 confirm inactive | GPR119 ag inactive
NNC(=O)CSc1nc2cccnc2s1	GPR151 activ 5.1 | GPR151 confirm inactive | GPR119 ag inactive
Cc1nc(NC(=O)c2cc3ccccc3o2)ccc1I	none
CC[C@@H](C(=O)C(C)[C@@H](O)[C@H](C)CCc1ccc(C)c(O)c1C(=O)O)C1OC(CC)(C2CC[C@](O)(CC)[C@H](C)O2)C[C@@H]1C (some centres undefined)	GPR151 activ 13! | GPR151 confirm inactive | GPR119 ag 51
COC(=O)[C@@H]1CCCN1Cc1ccc2c(c1)CN(Cc1ccc3c(c1)OCCO3)CCO2	none
Cc1ccc2c(c1)C(O)(C(C)C(=O)c1ccc(Cl)cc1)C(=O)N2 (centres undefined)	none
O=C(/C=C/c1cccc([N+](=O)[O-])c1)Nc1cnc2ccccc2c1	none
COc1ccc(CN2CCN(Cc3ccc(OC)c(OC)c3OC)CC2)cc1OC	GPR151 activ 5.9 | GPR151 confirm inactive | GPR119 ag inactive
Cc1nc2ccccc2n1CC1CCN(C(=O)Nc2ccccc2)CC1	none
COc1ccc(N2CCN(Cc3cccc(OC)c3OC)CC2)cc1	none
O=C(O)CN(CCN(CC(=O)O)CC(=O)O)CCN(CC(=O)O)CC(=O)O	GPR151 activ 8.1! | GPR151 confirm inactive | GPR119 ag inactive
CCOC(=O)CCCCC(=O)c1[nH]c(=O)[nH]c1CNc1ccc(Br)cc1	none
COc1cccc(/C=N/NC(=O)C(C)Oc2ccccc2)c1O (centres undefined)	none
COc1cc(C(N)=O)ccc1OCC(C)C	none
COc1ccc(/C=C/C(=O)c2ccc[nH]2)cc1OC	GPR151 activ 5.8 | GPR151 confirm inactive | GPR119 ag inactive
COc1ccc(/C=C/C23NC(=O)CCN2c2ccccc2C3(C)C)cc1OC (centres undefined)	none
CC(C)N(C(=O)COC(=O)c1c(Cl)cccc1Cl)C(C)C	none
O=C(Nc1ccc(Cl)cc1)c1cnc2ccccn12	none
COc1ccc(OC)c(NC(=S)NCc2ccccc2)c1	none
COc1c(Cl)cc(Cl)cc1C(=O)Nc1ccc(-c2nn3c(C)nnc3s2)cc1	GPR151 activ 5.0 | GPR151 confirm inactive | GPR119 ag inactive
CCOC(=O)c1c(C)n(C(=O)c2ccco2)c(=O)n1C(=O)c1ccco1	none
c1ccc(Nc2cc(Nc3nccc4ccccc34)ncn2)cc1	none
C=CCNC(=O)Cn1nnc(-c2ccncc2)n1	none
Cn1c(C(=O)Nc2ccc(Oc3ccccc3)cc2)cc2c(=O)n3ccccc3nc21	GPR151 activ 5.9 | GPR151 confirm inactive | GPR119 ag inactive
Cc1ccccc1C(=O)Nc1ccc2c(C)cc(=O)oc2c1	none
Cc1nonc1CN(C)C(=O)C1CC12CCN(C(=O)c1ccccc1C(F)(F)F)CC2 (centres undefined)	GPR151 activ 5.3 | GPR151 confirm inactive | GPR119 ag inactive
O=C(Nc1cc(-c2cccs2)nn1CCO)C1c2ccccc2Oc2ccccc21	GPR151 activ 8.0 | GPR151 confirm inactive | GPR119 ag inactive
CC(C)N(CCNc1nc(NCc2cccnc2)nc2nc[nH]c12)C(C)C	GPR151 activ 6.2 | GPR151 confirm inactive | GPR119 ag inactive
CCn1cc(S(=O)(=O)Nc2ccc(S(=O)(=O)Nc3ccccc3)cc2)cn1	none
O=C(CSc1nc2ccccc2o1)Nc1ccccc1C(F)(F)F	GPR151 activ 5.2 | GPR151 confirm inactive | GPR119 ag inactive
O=C(O)c1c(-c2ccccc2)oc2ccc(O)cc12	none
CCOc1ccc(/C=C(\C#N)c2[nH]nc(N)c2C#N)cc1OC	GPR151 activ 5.6 | GPR151 confirm inactive | GPR119 ag inactive
CCN(CCCNC(=O)c1c(C)cc(=O)oc1C)c1ccccc1	GPR151 activ 5.1 | GPR151 confirm inactive | GPR119 ag inactive
OCCSc1nc(CN2CCOCC2)nc2scc(-c3ccccc3)c12	none
O=C(CC(NCCO)C(=O)O)Nc1ccccc1 (centres undefined)	GPR151 activ 6.8 | GPR151 confirm inactive | GPR119 ag inactive
O=C1NC(=S)N(c2ccccc2)C(=O)/C1=C\c1ccc([N+](=O)[O-])s1	none
COC(=O)c1ccc(C(=O)OC)c(NS(=O)(=O)c2ccc(OC)c(Cl)c2Cl)c1	GPR151 activ 9.5 | GPR151 confirm inactive | GPR119 ag inactive
COc1ccc(S(=O)(=O)Nc2ccc3c(c2)CCCN3C(C)=O)c(OC)c1	none

Screening results from PubChem BioAssay.
